Laboratory results published in ChEMBL document CHEMBL1961873, “Compounds: GSK PKIS; Assays: Nanosyn kinase panel” (2012).

What was measured:
[1] = target: Calcium/calmodulin-dependent protein kinase type II subunit alpha (Homo sapiens) (UniProt Q9UQM7); details: at 1 µM;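 also: reported value is a mean percent inhibition of CAMK2A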
[2] = target: Calcium/calmodulin-dependent protein kinase type II subunit delta (Homo sapiens) (UniProt Q13557); details: at 0.1 µM
[3] = target: Calcium/calmodulin-dependent protein kinase type II subunit delta (Homo sapiens) (UniProt Q13557); details: at 1 µM
[4] = target: T1, Calcium/calmodulin-dependent protein kinase type IV (Homo sapiens) (UniProt Q16566); details: at 0.1 µM
T1 sequence (whole entry): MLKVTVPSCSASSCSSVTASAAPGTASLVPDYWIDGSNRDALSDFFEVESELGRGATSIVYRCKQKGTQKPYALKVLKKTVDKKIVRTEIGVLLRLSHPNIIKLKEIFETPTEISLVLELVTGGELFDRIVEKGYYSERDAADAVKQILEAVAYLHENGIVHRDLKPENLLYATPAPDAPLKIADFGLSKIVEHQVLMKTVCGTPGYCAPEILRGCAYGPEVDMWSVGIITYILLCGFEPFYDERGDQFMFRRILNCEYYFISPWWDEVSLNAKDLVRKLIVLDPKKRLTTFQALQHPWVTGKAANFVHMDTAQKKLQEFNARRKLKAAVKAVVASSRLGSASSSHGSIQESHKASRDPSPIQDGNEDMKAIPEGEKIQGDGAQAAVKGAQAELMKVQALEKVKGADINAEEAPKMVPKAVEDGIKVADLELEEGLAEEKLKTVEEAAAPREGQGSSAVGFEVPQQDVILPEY

[5] = target: T1, Calcium/calmodulin-dependent protein kinase type IV (Homo sapiens); details: at 1 µM
[6] = target: T2, Serine/threonine-protein kinase Chk1 (Homo sapiens) (UniProt O14757); details: at 0.1 µM
T2 sequence (whole entry): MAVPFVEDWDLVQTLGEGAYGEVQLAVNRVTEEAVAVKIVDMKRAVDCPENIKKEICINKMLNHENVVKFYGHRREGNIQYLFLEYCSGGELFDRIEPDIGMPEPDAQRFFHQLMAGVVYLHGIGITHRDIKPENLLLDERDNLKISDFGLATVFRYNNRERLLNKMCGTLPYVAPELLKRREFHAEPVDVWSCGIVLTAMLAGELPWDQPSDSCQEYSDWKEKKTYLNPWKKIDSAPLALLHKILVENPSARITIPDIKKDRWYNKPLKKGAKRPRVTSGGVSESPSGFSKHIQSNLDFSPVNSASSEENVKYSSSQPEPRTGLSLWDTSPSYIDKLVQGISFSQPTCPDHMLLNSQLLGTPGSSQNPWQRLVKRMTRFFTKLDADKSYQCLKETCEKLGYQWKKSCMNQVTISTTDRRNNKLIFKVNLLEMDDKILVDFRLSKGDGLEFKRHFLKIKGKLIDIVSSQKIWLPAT

[7] = target: T2, Serine/threonine-protein kinase Chk1 (Homo sapiens); details: at 1 µM
[8] = target: Serine/threonine-protein kinase Chk2 (Homo sapiens) (UniProt O96017); details: at 0.1 µM
[9] = target: Serine/threonine-protein kinase Chk2 (Homo sapiens) (UniProt O96017); details: at 1 µM
[10] = target: Death-associated protein kinase 1 (Homo sapiens) (UniProt P53355); details: at 0.1 µM
[11] = target: Death-associated protein kinase 1 (Homo sapiens) (UniProt P53355); details: at 1 µM
[12] = target: T3, Serine/threonine-protein kinase DCLK2 (Homo sapiens) (UniProt Q8N568); details: at 0.1 µM
T3 sequence (whole entry): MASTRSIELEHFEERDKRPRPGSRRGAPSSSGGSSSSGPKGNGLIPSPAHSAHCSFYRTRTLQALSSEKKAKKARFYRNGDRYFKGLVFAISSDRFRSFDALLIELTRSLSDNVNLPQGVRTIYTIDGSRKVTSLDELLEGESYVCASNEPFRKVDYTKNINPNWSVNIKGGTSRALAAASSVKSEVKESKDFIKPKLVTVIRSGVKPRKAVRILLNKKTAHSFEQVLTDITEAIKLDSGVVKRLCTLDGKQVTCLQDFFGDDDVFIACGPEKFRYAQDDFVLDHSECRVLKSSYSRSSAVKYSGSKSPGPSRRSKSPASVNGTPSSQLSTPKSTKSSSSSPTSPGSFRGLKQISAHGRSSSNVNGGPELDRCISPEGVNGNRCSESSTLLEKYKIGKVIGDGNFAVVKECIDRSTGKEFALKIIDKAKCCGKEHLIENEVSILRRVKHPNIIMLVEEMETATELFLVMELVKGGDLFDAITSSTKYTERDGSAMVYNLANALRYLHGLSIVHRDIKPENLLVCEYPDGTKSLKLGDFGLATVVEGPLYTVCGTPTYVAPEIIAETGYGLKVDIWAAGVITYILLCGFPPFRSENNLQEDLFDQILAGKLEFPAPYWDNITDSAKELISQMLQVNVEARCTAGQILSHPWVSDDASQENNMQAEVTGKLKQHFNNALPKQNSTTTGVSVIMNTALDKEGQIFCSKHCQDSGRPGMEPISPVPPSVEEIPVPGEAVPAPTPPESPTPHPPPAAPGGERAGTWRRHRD

[13] = target: T3, Serine/threonine-protein kinase DCLK2 (Homo sapiens); details: at 1 µM
[14] = target: MAP kinase-activated protein kinase 2 (Homo sapiens) (UniProt P49137); details: at 0.1 µM
[15] = target: MAP kinase-activated protein kinase 2 (Homo sapiens) (UniProt P49137); details: at 1 µM
[16] = target: MAP kinase-activated protein kinase 3 (Homo sapiens) (UniProt Q16644); details: at 0.1 µM
[17] = target: MAP kinase-activated protein kinase 3 (Homo sapiens) (UniProt Q16644); details: at 1 µM
[18] = target: Serine/threonine-protein kinase MARK1 (Homo sapiens) (UniProt Q9P0L2); details: at 0.1 µM
[19] = target: Serine/threonine-protein kinase MARK1 (Homo sapiens) (UniProt Q9P0L2); details: at 1 µM
[20] = target: MAP/microtubule affinity-regulating kinase 3 (Homo sapiens) (UniProt P27448); details: at 0.1 µM;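 also: mean percent inhibition of MARK3 kinase activity, measured within the GSK PKIS screening panel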
Chain of MAP/microtubule affinity-regulating kinase 3 (Homo sapiens) (P27448 whole entry, looked up): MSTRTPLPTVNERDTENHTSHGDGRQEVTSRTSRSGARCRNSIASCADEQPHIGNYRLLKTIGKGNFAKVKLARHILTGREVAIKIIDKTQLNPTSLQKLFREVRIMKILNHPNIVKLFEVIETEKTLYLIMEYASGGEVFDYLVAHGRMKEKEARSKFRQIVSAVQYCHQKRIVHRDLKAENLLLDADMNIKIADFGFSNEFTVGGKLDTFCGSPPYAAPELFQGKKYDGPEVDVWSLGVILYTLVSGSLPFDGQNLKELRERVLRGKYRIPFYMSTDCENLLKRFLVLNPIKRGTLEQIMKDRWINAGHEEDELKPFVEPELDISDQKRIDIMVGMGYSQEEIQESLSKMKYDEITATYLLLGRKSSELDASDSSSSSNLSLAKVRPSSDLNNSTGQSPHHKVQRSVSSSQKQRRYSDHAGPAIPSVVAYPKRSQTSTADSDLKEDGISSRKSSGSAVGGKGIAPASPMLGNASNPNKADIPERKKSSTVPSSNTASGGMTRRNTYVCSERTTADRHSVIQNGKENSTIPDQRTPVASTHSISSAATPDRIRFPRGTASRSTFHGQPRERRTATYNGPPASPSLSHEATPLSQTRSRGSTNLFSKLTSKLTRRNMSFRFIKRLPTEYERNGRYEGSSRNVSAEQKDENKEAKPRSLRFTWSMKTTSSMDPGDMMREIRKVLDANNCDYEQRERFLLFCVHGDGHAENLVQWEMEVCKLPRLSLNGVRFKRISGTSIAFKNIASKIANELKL

Chain of Calcium/calmodulin-dependent protein kinase type II subunit alpha (Homo sapiens) (Q9UQM7 whole entry): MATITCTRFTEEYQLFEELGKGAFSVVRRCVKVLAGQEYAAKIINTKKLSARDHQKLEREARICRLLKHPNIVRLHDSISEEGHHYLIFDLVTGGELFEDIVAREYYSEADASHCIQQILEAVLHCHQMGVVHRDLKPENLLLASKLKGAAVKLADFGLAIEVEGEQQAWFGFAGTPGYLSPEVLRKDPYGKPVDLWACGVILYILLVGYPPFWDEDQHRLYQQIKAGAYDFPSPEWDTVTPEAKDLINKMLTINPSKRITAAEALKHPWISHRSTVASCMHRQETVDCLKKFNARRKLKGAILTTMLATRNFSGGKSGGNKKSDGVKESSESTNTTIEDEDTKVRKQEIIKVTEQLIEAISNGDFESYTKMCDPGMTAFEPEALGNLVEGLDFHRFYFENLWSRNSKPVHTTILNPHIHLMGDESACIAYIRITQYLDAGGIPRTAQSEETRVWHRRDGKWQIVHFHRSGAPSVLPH
Chain of Death-associated protein kinase 1 (Homo sapiens) (P53355 whole entry, looked up): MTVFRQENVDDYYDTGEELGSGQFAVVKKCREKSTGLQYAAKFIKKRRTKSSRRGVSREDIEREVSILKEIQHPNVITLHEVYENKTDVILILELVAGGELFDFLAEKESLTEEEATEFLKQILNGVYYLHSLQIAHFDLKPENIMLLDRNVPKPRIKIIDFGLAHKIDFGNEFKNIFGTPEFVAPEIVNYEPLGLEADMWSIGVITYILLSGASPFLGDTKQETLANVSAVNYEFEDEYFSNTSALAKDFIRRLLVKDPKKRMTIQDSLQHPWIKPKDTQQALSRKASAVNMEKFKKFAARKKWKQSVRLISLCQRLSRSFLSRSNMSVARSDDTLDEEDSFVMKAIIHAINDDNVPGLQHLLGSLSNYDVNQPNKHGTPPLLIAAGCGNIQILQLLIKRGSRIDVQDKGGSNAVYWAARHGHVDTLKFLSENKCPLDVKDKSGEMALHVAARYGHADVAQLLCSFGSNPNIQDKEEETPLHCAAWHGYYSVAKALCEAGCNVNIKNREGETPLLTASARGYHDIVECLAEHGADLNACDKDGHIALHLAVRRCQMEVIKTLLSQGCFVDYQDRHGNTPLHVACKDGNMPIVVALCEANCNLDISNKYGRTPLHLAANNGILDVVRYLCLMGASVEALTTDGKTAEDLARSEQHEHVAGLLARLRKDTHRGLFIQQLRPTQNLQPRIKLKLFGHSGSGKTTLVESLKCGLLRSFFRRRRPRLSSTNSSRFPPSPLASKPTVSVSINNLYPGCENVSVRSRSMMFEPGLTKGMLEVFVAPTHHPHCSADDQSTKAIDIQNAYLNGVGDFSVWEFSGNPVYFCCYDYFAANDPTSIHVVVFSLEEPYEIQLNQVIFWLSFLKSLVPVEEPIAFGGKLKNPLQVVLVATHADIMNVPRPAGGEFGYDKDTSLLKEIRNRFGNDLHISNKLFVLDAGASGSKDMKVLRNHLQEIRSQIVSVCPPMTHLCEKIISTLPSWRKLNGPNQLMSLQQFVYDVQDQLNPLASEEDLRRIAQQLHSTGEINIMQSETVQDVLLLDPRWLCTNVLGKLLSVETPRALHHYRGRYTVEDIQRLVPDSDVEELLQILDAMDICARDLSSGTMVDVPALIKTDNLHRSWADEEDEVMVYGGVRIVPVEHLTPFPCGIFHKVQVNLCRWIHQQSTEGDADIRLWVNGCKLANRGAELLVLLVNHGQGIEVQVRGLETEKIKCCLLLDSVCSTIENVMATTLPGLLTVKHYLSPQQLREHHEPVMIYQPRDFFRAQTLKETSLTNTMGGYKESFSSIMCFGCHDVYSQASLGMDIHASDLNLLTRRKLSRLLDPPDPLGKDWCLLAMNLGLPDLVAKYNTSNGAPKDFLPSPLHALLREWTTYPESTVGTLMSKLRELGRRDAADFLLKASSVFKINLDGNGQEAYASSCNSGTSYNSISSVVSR
Chain of Serine/threonine-protein kinase MARK1 (Homo sapiens) (Q9P0L2 whole entry, looked up): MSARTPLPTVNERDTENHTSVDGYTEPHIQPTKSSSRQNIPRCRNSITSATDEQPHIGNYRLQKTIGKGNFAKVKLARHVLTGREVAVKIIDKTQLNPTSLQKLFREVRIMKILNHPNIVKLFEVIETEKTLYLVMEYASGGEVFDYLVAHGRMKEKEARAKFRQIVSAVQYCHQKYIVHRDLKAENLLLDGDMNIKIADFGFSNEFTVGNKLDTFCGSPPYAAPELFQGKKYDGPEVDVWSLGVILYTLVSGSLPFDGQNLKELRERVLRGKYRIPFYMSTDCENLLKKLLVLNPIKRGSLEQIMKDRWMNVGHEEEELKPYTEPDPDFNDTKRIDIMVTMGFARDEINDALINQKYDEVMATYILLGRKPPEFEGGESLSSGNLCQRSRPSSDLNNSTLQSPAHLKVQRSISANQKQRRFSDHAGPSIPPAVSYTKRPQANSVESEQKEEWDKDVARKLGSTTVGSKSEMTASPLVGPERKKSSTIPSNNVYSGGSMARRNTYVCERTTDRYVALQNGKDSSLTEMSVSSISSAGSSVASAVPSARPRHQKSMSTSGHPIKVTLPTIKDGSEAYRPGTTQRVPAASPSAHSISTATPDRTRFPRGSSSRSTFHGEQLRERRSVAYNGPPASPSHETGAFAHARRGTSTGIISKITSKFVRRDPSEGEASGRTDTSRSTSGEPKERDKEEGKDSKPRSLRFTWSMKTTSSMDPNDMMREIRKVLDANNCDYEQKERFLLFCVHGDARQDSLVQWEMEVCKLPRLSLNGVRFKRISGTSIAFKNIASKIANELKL
Chain of Serine/threonine-protein kinase Chk2 (Homo sapiens) (O96017 whole entry): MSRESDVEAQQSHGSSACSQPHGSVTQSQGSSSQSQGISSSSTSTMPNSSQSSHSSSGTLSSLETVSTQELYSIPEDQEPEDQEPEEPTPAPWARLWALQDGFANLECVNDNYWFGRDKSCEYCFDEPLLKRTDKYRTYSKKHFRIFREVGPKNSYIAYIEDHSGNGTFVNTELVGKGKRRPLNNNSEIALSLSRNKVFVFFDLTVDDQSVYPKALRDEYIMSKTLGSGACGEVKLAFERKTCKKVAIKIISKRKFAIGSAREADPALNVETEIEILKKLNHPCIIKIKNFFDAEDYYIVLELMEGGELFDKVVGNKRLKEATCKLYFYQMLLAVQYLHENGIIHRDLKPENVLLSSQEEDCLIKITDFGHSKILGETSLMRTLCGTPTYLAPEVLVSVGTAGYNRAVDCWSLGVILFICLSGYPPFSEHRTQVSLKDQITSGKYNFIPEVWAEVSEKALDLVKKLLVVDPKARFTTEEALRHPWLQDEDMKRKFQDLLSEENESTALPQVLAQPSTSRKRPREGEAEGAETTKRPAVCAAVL
Chain of Calcium/calmodulin-dependent protein kinase type II subunit delta (Homo sapiens) (Q13557 whole entry): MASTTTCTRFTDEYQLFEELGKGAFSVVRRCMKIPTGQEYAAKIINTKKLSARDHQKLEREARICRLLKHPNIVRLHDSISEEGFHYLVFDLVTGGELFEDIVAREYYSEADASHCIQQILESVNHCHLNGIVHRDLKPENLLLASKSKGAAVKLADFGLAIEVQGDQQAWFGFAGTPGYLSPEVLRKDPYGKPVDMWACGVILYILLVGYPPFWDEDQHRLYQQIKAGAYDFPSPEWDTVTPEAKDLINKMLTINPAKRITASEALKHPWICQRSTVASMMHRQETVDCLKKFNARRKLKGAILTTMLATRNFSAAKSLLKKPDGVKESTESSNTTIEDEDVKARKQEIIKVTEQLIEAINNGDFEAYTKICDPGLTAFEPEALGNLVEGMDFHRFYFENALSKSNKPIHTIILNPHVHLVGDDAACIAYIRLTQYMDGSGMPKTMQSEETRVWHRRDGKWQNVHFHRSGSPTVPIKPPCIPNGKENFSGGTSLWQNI
Chain of MAP kinase-activated protein kinase 2 (Homo sapiens) (P49137 whole entry, looked up): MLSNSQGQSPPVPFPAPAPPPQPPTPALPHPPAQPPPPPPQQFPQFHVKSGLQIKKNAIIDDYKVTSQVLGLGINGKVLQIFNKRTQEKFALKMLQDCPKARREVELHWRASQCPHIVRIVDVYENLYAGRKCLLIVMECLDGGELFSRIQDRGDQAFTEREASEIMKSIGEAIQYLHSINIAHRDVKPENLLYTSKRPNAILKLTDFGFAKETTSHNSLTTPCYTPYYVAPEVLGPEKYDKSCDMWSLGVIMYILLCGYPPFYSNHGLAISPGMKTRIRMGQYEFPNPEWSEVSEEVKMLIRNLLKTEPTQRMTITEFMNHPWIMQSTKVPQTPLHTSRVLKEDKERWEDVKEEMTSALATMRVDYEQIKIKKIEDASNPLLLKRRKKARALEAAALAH

CCn1c(-c2nonc2N)nc2ccncc21
inhibition [1]: 6.48%
inhibition [2]: 2.32%
inhibition [3]: 4.41%
inhibition [4]: 0.03%
inhibition [5]: 1.1%
inhibition [6]: 1.89%
inhibition [7]: 0.17%
inhibition [8]: 1.09%
inhibition [9]: 1.49%
inhibition [10]: 1.08%
inhibition [11]: 2.7%
inhibition [12]: -2.35%
inhibition [13]: -1.48%
inhibition [14]: -0.18%
inhibition [15]: 0.49%
inhibition [16]: 0.85%
inhibition [17]: 1.7%
inhibition [18]: 0.76%
inhibition [19]: -0.05%
inhibition [20]: 0.13%

NC(=O)c1ccc(-c2nc(-c3ccccn3)c(-c3ccc4c(c3)OCO4)[nH]2)cc1
inhibition [1]: 3.33%
inhibition [2]: 1.17%
inhibition [3]: 1.87%
inhibition [4]: 0.57%
inhibition [5]: 0.4%
inhibition [6]: -1.44%
inhibition [7]: 2.65%
inhibition [8]: 1.07%
inhibition [9]: 1.89%
inhibition [10]: 2.4%
inhibition [11]: 2.62%
inhibition [12]: -0.58%
inhibition [13]: -8.11%
inhibition [14]: 1.1%
inhibition [15]: 0.74%
inhibition [16]: 3.61%
inhibition [17]: 5.05%
inhibition [18]: 1.86%
inhibition [19]: 3.27%
inhibition [20]: 2.26%

COc1cccc(-n2ncc3c(N/N=C/c4cccc(F)c4)ncnc32)c1
inhibition [1]: 2.7%
inhibition [2]: 2.52%
inhibition [3]: 16.1%
inhibition [4]: 0.94%
inhibition [5]: 1.12%
inhibition [6]: 1.95%
inhibition [7]: 3.28%
inhibition [8]: 1.45%
inhibition [9]: 1.6%
inhibition [10]: -0.52%
inhibition [11]: -1.39%
inhibition [12]: -4.3%
inhibition [13]: 1.59%
inhibition [14]: -0.12%
inhibition [15]: 0.02%
inhibition [16]: 1.02%
inhibition [17]: 0.04%
inhibition [18]: 2.19%
inhibition [19]: 6.35%
inhibition [20]: 0.17%

Nc1nc(-c2ccc3c(c2)C(=Cc2cc(Br)c(O)c(Br)c2)C(=O)N3)cs1
inhibition [1]: -3.05%
inhibition [2]: -2.31%
inhibition [3]: -1.31%
inhibition [4]: -0.65%
inhibition [5]: -2.75%
inhibition [6]: 3.04%
inhibition [7]: 1.34%
inhibition [8]: -2.92%
inhibition [9]: 0.55%
inhibition [10]: 0.32%
inhibition [11]: -4.53%
inhibition [12]: -3.76%
inhibition [13]: -0.78%
inhibition [14]: -1.56%
inhibition [15]: -1.55%
inhibition [16]: -1.77%
inhibition [17]: -1.51%
inhibition [18]: 0.42%
inhibition [19]: 1.58%
inhibition [20]: -0.72%

NS(=O)(=O)c1ccc(N/N=C2\C(=O)Nc3ccc(C(=O)NCCc4c[nH]cn4)cc32)cc1
inhibition [1]: 10.6%
inhibition [2]: 8.76%
inhibition [3]: 32.5%
inhibition [4]: 0.01%
inhibition [5]: 0.46%
inhibition [6]: 4.59%
inhibition [7]: 17.2%
inhibition [8]: 4.59%
inhibition [9]: 18.3%
inhibition [10]: 4.26%
inhibition [11]: 12.4%
inhibition [12]: 1.45%
inhibition [13]: 0.59%
inhibition [14]: 2.48%
inhibition [15]: 2.03%
inhibition [16]: 3.95%
inhibition [17]: 3.57%
inhibition [18]: 16%
inhibition [19]: 61.4%
inhibition [20]: 8.6%

O=C1NC(=O)C(c2cccc(Cl)c2)=C1Nc1ccc(O)c(Cl)c1
inhibition [1]: 6.43%
inhibition [2]: 3.12%
inhibition [3]: 12%
inhibition [4]: 1.98%
inhibition [5]: 4.94%
inhibition [6]: 1.7%
inhibition [7]: 4.63%
inhibition [8]: 0.16%
inhibition [9]: 2.07%
inhibition [10]: 1.29%
inhibition [11]: 2.13%
inhibition [12]: -0.44%
inhibition [13]: -0.92%
inhibition [14]: 0.03%
inhibition [15]: 0.04%
inhibition [16]: -0.58%
inhibition [17]: 1.59%
inhibition [18]: 2.1%
inhibition [19]: 15.6%
inhibition [20]: 5.22%

Nc1ncnc2occ(-c3ccc(NC(=O)Nc4cccc(C(F)(F)F)c4)cc3)c12
inhibition [1]: 1.03%
inhibition [2]: 3.02%
inhibition [3]: 2.75%
inhibition [4]: -0.91%
inhibition [5]: 4.17%
inhibition [6]: 6.67%
inhibition [7]: 5.24%
inhibition [8]: 3.95%
inhibition [9]: 6.09%
inhibition [10]: 8.33%
inhibition [11]: 4.16%
inhibition [12]: 0.41%
inhibition [13]: 1.61%
inhibition [14]: 3.79%
inhibition [15]: 3.15%
inhibition [16]: 9.11%
inhibition [17]: 20.7%
inhibition [18]: 3.95%
inhibition [19]: 8.44%
inhibition [20]: 3.75%
